Experimental data: PubChem BioAssay (NCI)
The panel holds about 83,000 compounds, 20% with a hit somewhere; the sample as a whole holds those more often.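 In brief: 96-well plates, 48 h treatment, single concentration, percent growth endpoint.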 Unmarked numbers belong to inactive results. Activity calls are given as the source filed them. The calls were made as follows: active = growth percent below 10; inactive = the rest.

These compounds were tested on SW-620 colon (assay: NCI-60 one-dose screen, 48 h (100 = growth as untreated, 0 = no growth, -100 = all killed)). Settings: 10 µM unless noted.

SMILES | growth
CC(=O)CC(=O)SC1=NCCS1 | 97.7%
CCCCCCCCCCCCCCNC(=O)Nc1ccc(Cl)c(Cl)c1 | 32.9%
O=S(=O)(NCc1ccccc1)c1ncnc2nc[nH]c12 | 103%
Cc1cc(-c2ccc(N=Nc3c(S(=O)(=O)O)cc4cc(S(=O)(=O)O)cc(N)c4c3O)c(C)c2)ccc1N=Nc1cc(S(=O)(=O)O)c2ccccc2c1O | 109%
CC1=C/C(=C(\c2cc(C)c(O)c(C(=O)O)c2)c2c(Cl)cccc2Cl)C=C(C(=O)O)C1=O | 110%
O=C(Nc1ccccc1)Nc1ccc(C(=O)/C=C/c2ccc(N3CCCC3)cc2)cc1 | 83.6%
CC(C)(C)c1cc(C(=O)Nc2ccc(C(=O)NCCN)cc2)cc(C(C)(C)C)c1 | 1.34% (active)
C[C@@H]1C[C@H]2C(=O)O[C@@H](C)[C@H](NC(=O)[C@H](Cc3cc(F)cc(F)c3)NC(=O)Nc3ccc(Cl)cc3F)C(=O)N3C[C@H](O)C[C@H]3C(=O)N3CCN(C)C[C@H]3C(=O)N[C@@H](C)C(=O)N2C1 | 42%
C=C(C)[C@@H]1CC[C@]2(COC(=O)c3ccccc3C(=O)O)CC[C@]3(C)[C@H](CC[C@@H]4[C@@]5(C)CC[C@H](OC(=O)c6ccccc6C(=O)O)C(C)(C)[C@@H]5CC[C@]43C)[C@@H]12 | 41.7% [100 µM]
C[C@H]1[C@H](C)CC[C@]2(C(=O)N3CCN(C)CC3)CC[C@]3(C)C(=CC[C@@H]4[C@@]5(C)C/C(=C/c6ccco6)C(=O)C(C)(C)[C@@H]5CC[C@]43C)[C@H]12 | 39.9% [100 µM]
CCN(CC)CCCC(C)Nc1c2ccc(C)cc2nc2ccc(OC)cc12 (stereo unspecified) | -41.4% (active)
C#C[C@]1(O)CC[C@H]2[C@@H]3CC=C4c5nc(N)sc5CC[C@]4(C)[C@H]3CC[C@@]21C | 74.6%
COc1cc(C)cc2oc3oc(=O)c(-c4nc5ccccc5s4)cc3c(=O)c12 | 83.9%
COC(=O)[C@]12CCC(C)(C)C[C@H]1C1=CC[C@@H]3[C@@]4(C)C/C(=C/c5cccnc5)C(=O)C(C)(C)[C@@H]4CC[C@@]3(C)[C@]1(C)CC2 | -43.4% [100 µM] (active)
O=C(Nc1cccc(C2=NCCN2)c1)c1cccc(C(=O)Nc2cccc(C3=NCCN3)c2)c1 | 98.2%
CCOc1cc(NC(=O)c2ccccc2)c(OCC)cc1N | 109%

SMILES | growth
CC1(C)CC[C@]2(C(=O)OC(=O)[C@]34CCC(C)(C)C[C@@H]3C3=CC[C@@H]5[C@@]6(C)CCC(=O)C(C)(C)[C@@H]6CC[C@@]5(C)[C@]3(C)CC4)CC[C@]3(C)C(=CC[C@@H]4[C@@]5(C)CCC(=O)C(C)(C)[C@@H]5CC[C@]43C)[C@H]2C1 | 70% [100 µM]
CCCc1cc2cc(-n3nc(C)c4c3CC(C)(C)CC4=O)cc(NC3CCSCC3)c2c(=O)[nH]1 | 32.4%
CC(=O)OC[C@]12CC[C@@H]([C@@H](C)C(N)=O)[C@@H]1[C@H]1CC[C@@H]3[C@@]4(C)CC[C@H](OC(C)=O)C(C)(C)[C@@H]4CC[C@@]3(C)[C@]1(C)CC2 | -55.1% [100 µM] (active)
O=C(N/N=C/c1ccc([N+](=O)[O-])cc1)c1ccc(Br)o1 | 104%
O=[N+]([O-])c1ccc(O)c(-c2nc3ccccc3s2)c1 | 87.8%
COc1cccc(-c2[nH]c(=S)ncc2C(=O)c2ccccc2)c1 | 66.6%
COc1ccc2nc3c(cc2c1)C(=O)CC(C(F)(F)F)C3 (stereo unspecified) | 41.5%
CCN(CC)CCCOc1ccc2c(c1)O/C(=C\c1cccc(OC)c1)C2=O | 73.9%
CCc1cccc(Cl)c1 | 111%
CCCCCN(CCCCC)CCCCCCCCN1CCCc2ccccc21 | 82.8%
COc1ccc2c(c1)c(-c1noc(C(=O)c3cn(C)c4ncc(Br)cc34)n1)cn2C | 43.6%
NS(=O)(=O)c1ccc(CCN2C(=O)/C(=C\c3ccccc3)C=C2c2ccc(Cl)cc2)cc1 | 99.2%
Cc1ncc(C(=O)Nc2ccc(CN3CCN(C)CC3)c(C(F)(F)F)c2)cc1C#Cc1c(N)ncc2ccc(C#N)cc12 | 34.1%
CCCCN(CCCC)CC(O)c1ccc(OCc2ccccc2)c2ccccc12 (stereo unspecified) | 72.6%
CC[C@]12C=CCN3CC[C@@]4(c5ccc(OC)cc5N(C)[C@H]4[C@@](O)(C(=O)OC)[C@@H]1OC(=O)CCC(=O)O[C@H]1CC[C@H]4[C@@H]5CCC6=CC(=O)CC[C@@H]6[C@H]5CC[C@]14C)[C@@H]32 | 11.1% [100 µM]
